Test results: PubChem BioAssay AID1421 (Emory University Molecular Libraries Screening Center, 2008)
Out of some 1,300 compounds screened, about 140 (11%) were called active. The list is a sample of the results. Measured potencies and affinities stand elsewhere. Unmarked numbers belong to inactive results. How the calls were made is not given here.

What follows are compounds tested against Prostaglandin E2 receptor EP2 subtype (Homo sapiens) (UniProt P43116) (assay: EP2 receptor modulators, dose response, cell-based, human EP2, PGE2 EC50 shift (AID 1421)). Conditions: EP2-expressing cells, PGE2 EC50 shift by compound; at 20 µM.
Chain of Prostaglandin E2 receptor EP2 subtype (Homo sapiens) (P43116 whole entry, looked up): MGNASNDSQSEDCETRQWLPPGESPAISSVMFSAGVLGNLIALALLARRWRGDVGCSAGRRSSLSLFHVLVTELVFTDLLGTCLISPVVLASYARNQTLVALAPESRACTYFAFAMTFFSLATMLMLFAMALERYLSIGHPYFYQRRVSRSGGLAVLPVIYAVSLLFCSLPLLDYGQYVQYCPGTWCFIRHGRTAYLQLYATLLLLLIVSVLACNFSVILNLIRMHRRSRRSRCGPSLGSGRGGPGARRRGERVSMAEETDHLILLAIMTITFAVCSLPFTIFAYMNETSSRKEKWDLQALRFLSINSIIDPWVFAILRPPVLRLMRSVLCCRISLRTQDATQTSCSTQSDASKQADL

| SMILES | PGE2 EC50 with compound [nM] |
| --- | --- |
| COc1ccc2c(-c3ccccc3)cc(N3CCOCC3)nc2c1 | 0.43 |
| Cc1cccc(/C=N/Nc2cc(N3CCOCC3)nc(N3CCOCC3)n2)c1 | 0.59 |
| CCSc1nnc(-c2ccc(Cl)cc2)c2ccccc12 | 2.31 |
| COc1ccc(C2=Nn3c(nnc3C3CCCCC3)SC2)cc1OC | 0.48 |
| CCOC(=O)C1=C(CC)OC(N)=C(C#N)C1c1ccsc1 (stereo not given) | 0.52 |
| CCn1c2ccc(Cl)cc2c2nc3ccccc3nc21 | 0.4 |
| O=c1c2ccccc2nc(/C=C/c2ccccc2)n1CCc1ccccc1 | 0.1 |
| C=CCOc1c(Br)cc(/C=N/n2c(CC)n[nH]c2=S)cc1Br | 0.13 |
| CC(C)c1nc(N2CCN(C(=O)c3ccccc3)CC2)c(C#N)c2c1COC(C)(C)C2 | 0.35 |
| Cc1nc2ccccn2c1C(=O)CSc1ccc(Cl)cc1Cl | 5.69 |
| Cc1cc(C(=O)NCC(c2ccco2)N(C)C)no1 (stereo not given) | 0.8 |
| O=S(Cc1cc(Sc2ccccc2)nc(-c2ccccc2)n1)c1ccccc1 (stereo not given) | 0.32 |
| CCOC(=O)c1[nH]c2ccc(OC)cc2c1NS(=O)(=O)c1ccc(Cl)s1 | 0.39 |
| CCOC(=O)c1c(NC(=O)c2ccncc2)sc(C)c1C | 0.45 |
| CCOC(=O)c1oc2ccccc2c1NC(=O)c1cccc(OC)c1OC | 0.43 |
| CCOC(=O)CNC(=O)c1ccc2c(c1)OCCO2 | 0.46 |
| CCOC(=O)c1cc2sc(C)cc2n1C(C)C(=O)OCC (stereo not given) | 0.35 |
| CCOC(=O)c1c(-c2ccc(C)cc2)csc1NC(=O)c1ccc(N2C(=O)CCC2=O)cc1 | 0.29 |
| Cc1ccccc1Cn1c(-c2cncs2)nc2ccccc21 | 0.55 |
| c1ccc(CCc2ccccc2-c2nc(-c3cccnc3)no2)cc1 | 0.18 |

| SMILES | PGE2 EC50 with compound [nM] |
| --- | --- |
| CCOC(=O)c1c(NC(=O)CSc2nnc(N)s2)sc(C)c1-c1ccc(C)cc1 | 0.35 |
| Cc1cccc(N=N/C(=C\O)C(=O)c2ccc(Br)cc2)c1 | 0.18 |
| Cc1cc(C)c(S(=O)(=O)O)c(C)n1 | 0.61 |
| COC(=O)c1[nH]c2ccccc2c1NS(=O)(=O)c1ccc(F)c(C)c1 | 0.41 |
| Cn1c(=O)[nH]c(=O)c2c1nc(CN1CCN(c3ccccc3F)CC1)n2CCCc1ccccc1 | 0.47 |
| S=c1[nH]nc(-c2ccc(Br)o2)n1Cc1ccccc1 | 0.8 |
| Cc1ccc2c3c(cccc13)-c1ccccc1C2=O | 0.36 |
| Cn1c(=O)c(NCCc2ccccc2)c2c3c(cccc31)C(=O)c1ccccc1-2 | 0.58 |
| NC(=O)CSc1nnc(-c2cccc(S(=O)(=O)N3CCOCC3)c2)n1C1CCCCCC1 | 0.63 |
| Cc1noc(C)c1CSc1nc2sc3c(c2c(=O)n1C)CCCC3 | 0.89 |
| CCCSc1nc(N2CCCC2)c2c(c1C#N)CC(C)(C)OC2 | 0.26 |
| Cc1cc2ccc(C)c(C)c2nc1SCC#N | 0.35 |
| C=CCn1c(CCc2cc(C(C)(C)C)c(O)c(C(C)(C)C)c2)n[nH]c1=S | 0.58 |
| OCCCNc1nc(-c2ccc(Cl)cc2)nnc1-c1ccc(Br)cc1 | 1.44 |
| CC(OC(=O)c1oc2ccccc2c1COc1ccccc1)C(=O)NC(N)=O (stereo not given) | 0.23 |
| CCOc1ccccc1NC(=O)c1ccccc1-c1nc(-c2ccccc2)no1 | 0.4 |
| Cc1onc(-c2ccccc2Cl)c1-c1nc(-c2ccncc2)no1 | 0.49 |
| Cc1nn2c(N3CCN(C(=O)c4ccco4)CC3)cc(C(C)(C)C)nc2c1-c1ccccc1 | 1.08 |
| Cc1ccc(NCc2n[nH]c(=S)n2Cc2ccccc2)cc1Cl | 0.64 |
| O=C(O)/C=C/c1ccccc1Oc1ccc(Cl)cc1Cl | 1.45 |

| SMILES | PGE2 EC50 with compound [nM] |
| --- | --- |
| COc1ccc(OC)c(/C=C/C(=O)N2CCCc3ccccc32)c1 | 0.28 |
| COc1cc2c(cc1OC)-c1cc(Nc3ccc4c(c3)OCCO4)nc(=O)n1CC2 | 0.72 |
| C=C(C)Cn1c(C)cc(C)c(S(=O)(=O)c2ccc(C)cc2)c1=O | 0.32 |
| COC(=O)c1c(NC(=O)CSc2nnc(-c3ccco3)n2Cc2ccccc2)sc(C)c1C | 0.82 |
| CCc1cc2cc3c(cc2nc1SCC(=O)OC(C)C)OCO3 | 0.14 |
| CCOC(=O)C1CCN(c2c(C(=O)c3ccccc3)cnc3ccc(CC)cc23)CC1 | 0.81 |
| CCOC(=O)C1CCN(c2c(C(=O)c3ccccc3)cnc3ccc(Cl)cc23)CC1 | 0.39 |
| O=c1[nH]c2ccc(Cl)cc2c(-c2ccccc2)c1N1CCN(c2ccccn2)CC1 | 0.62 |
| O=c1[nH]c2ccc(Br)cc2c(-c2ccccc2)c1N1CCOCC1 | 0.39 |
| O=C(Nc1cccc2cccnc12)c1ccc(Br)o1 | 0.36 |
| CCOP(=O)(OCC)c1nc(/C=C/c2ccccc2)oc1NCc1ccccc1 | 0.52 |
| CC1CCCN(C(=O)CSc2cnc3ccccc3n2)C1 (stereo not given) | 1.42 |
| CCOC(=O)c1c(N)sc2c1CCC(CC)C2 (stereo not given) | 0.46 |
| COCC(=O)Nc1sc2c(c1C(=O)OC)CCC(C)C2 (stereo not given) | 0.38 |
| CCn1nnnc1SCC(=O)Nc1cccc(C)n1 | 1.23 |
| COc1cccc(C2=NN(C(=O)c3cccs3)C(O)(C(F)(F)F)C2)c1 (stereo not given) | 0.25 |
| CN(C)c1nccc(N(Cc2ccccc2)Cc2ccccc2)c1C#N | 0.29 |
| S=C(Nc1ccccc1Cl)N(Cc1ccccc1)Cc1ccccn1 | 0.41 |
| Cc1ccc(C(C)C)c(OCCn2c(=O)oc3ccccc32)c1 | 0.33 |
| CC(C)(C)C1CCc2onc(C(=O)Nc3cccnc3)c2C1 (stereo not given) | 0.4 |
